Assay in all cases: DAPPL (digital affinity profiling via proximity ligation, sequencing); 10 mM Tris-HCl pH 7.5, 50 mM NaCl, 1 mM DTT, 4% glycerol, room temperature, 30 min; GST-TFs on glutathione beads, 16-mer random dsDNA library, 0.1% formaldehyde crosslink after washing; high values mean tight binding
The target in one assay is T1, FLI1 (Homo sapiens, UniProt Q01543 1-452).
T1 sequence: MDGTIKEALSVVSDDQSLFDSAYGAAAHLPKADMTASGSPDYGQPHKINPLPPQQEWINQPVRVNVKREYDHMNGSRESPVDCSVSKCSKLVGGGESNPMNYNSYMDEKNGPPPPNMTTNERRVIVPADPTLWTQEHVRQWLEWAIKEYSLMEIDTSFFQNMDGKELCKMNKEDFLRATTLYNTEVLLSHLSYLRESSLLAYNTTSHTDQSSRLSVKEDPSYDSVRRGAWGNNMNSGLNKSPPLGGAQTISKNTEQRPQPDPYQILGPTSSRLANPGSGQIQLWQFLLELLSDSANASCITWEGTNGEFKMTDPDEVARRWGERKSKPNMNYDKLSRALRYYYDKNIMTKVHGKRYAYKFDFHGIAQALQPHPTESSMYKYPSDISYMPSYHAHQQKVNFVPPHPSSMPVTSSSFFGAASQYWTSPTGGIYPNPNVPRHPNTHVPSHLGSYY
The following applies: protein: recombinant; tags: N-terminal GST; dsDNA, one strand shown. An outline of the steps:
(§1)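 Human transcription factors fused to GST were expressed in yeast, captured on glutathione beads, given DNA barcodes and pooled with a GST-only negative control. Pools were incubated with 200 nmole of a 16-mer random double-stranded DNA library in Tris/NaCl/DTT/glycerol buffer at room temperature for 30 min. They were then washed, crosslinked with 0.1% formaldehyde, proximity-ligated (BsaI/T4 ligase, 1 h, 37 °C), PCR-amplified and sequenced on an Illumina NextSeq500. Binding signal is each 6-mer's read frequency for a factor divided by its frequency for the GST control.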

For a further assay, the target named is T2, ELK1 (Homo sapiens, UniProt P19419 1-428).
T2 sequence: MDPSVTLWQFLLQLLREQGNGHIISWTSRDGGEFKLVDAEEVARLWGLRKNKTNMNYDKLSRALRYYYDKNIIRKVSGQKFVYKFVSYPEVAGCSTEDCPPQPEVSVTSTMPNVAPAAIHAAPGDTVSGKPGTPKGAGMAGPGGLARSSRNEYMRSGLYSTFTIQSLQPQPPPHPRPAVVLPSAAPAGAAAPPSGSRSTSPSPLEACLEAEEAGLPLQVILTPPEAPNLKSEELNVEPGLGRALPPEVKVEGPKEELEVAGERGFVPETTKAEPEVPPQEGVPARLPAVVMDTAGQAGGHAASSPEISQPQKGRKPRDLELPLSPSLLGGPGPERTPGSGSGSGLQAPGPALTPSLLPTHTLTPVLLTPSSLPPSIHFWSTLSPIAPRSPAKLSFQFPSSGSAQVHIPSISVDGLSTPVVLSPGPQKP
The settings on record: protein: recombinant; tags: N-terminal GST; dsDNA, one strand shown. The gist of the method: as §1

Another assay deals with T3, GABPA (Homo sapiens, UniProt Q06546 1-454).
T3 sequence: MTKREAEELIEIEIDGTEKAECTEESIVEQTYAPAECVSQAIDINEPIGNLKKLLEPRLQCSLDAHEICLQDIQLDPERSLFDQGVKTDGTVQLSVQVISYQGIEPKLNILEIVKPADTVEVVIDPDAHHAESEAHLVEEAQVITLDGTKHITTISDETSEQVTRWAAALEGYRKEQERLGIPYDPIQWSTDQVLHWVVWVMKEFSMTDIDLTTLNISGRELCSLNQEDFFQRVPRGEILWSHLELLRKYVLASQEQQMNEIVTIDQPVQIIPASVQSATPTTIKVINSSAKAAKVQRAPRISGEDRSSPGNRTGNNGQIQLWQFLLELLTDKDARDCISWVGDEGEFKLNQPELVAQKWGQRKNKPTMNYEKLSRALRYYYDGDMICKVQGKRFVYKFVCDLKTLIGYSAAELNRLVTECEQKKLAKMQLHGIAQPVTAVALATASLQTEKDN
The settings on record: protein: recombinant; tags: N-terminal GST; dsDNA, one strand shown. An outline of the steps:
as §1

For the next assay, the target named is T4, ERG (Homo sapiens, UniProt P11308 1-479).
T4 sequence: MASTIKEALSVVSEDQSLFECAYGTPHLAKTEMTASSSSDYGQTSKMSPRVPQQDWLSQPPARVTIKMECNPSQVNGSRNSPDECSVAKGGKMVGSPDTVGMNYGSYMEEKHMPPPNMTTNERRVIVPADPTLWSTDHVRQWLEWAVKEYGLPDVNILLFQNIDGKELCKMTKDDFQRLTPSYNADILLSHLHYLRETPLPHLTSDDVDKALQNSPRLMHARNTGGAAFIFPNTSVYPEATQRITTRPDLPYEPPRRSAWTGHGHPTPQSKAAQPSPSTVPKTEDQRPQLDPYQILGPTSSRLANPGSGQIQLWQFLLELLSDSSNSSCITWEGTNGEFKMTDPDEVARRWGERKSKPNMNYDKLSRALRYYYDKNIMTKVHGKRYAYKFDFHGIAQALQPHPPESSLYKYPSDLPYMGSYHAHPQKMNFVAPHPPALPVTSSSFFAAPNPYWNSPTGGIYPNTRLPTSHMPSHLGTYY
The settings on record: protein: recombinant; tags: N-terminal GST; dsDNA, one strand shown. The gist of the method:
as §1

The next assay has as its target ELF1 (Homo sapiens, UniProt P32519 1-619). The following applies: protein: recombinant; tags: N-terminal GST; dsDNA, one strand shown. The gist of the method:
as §1

For the next assay, the target named is T5, EHF (Homo sapiens, UniProt Q9NZC4 1-300).
T5 sequence: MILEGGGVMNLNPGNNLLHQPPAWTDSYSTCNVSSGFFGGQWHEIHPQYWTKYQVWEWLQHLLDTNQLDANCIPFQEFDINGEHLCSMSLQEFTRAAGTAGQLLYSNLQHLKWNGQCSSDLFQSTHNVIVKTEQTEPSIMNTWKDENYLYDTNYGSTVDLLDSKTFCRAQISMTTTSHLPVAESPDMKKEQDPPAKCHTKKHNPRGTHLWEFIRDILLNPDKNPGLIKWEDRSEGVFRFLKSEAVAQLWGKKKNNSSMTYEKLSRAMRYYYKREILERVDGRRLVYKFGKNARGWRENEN
The following applies: protein: recombinant; tags: N-terminal GST; dsDNA, one strand shown. An outline of the steps: as §1

Another assay deals with HSF1 (Homo sapiens, UniProt Q00613 1-529). The following applies: protein: recombinant; tags: N-terminal GST; chain copies: 3; dsDNA, one strand shown. The gist of the method: as §1
HSF1, sequence (Q00613 whole entry): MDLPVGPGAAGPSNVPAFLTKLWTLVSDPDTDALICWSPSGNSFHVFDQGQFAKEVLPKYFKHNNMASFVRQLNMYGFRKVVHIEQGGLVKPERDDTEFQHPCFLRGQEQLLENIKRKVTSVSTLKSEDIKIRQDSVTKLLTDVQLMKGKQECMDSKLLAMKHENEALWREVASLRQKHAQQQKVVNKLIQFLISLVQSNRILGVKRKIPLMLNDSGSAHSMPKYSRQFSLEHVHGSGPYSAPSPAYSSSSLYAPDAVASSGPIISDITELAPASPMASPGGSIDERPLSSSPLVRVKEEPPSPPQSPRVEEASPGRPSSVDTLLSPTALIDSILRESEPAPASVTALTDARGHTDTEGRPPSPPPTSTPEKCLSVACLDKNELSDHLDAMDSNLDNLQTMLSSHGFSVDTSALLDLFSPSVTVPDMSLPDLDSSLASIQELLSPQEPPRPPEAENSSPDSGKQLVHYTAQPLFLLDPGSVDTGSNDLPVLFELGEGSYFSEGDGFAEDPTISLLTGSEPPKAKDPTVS
Another assay deals with ELF4 (Homo sapiens, UniProt Q99607 1-663). The settings on record: protein: recombinant; tags: N-terminal GST; dsDNA, one strand shown. The gist of the method: as §1
ELF4, sequence (Q99607 whole entry): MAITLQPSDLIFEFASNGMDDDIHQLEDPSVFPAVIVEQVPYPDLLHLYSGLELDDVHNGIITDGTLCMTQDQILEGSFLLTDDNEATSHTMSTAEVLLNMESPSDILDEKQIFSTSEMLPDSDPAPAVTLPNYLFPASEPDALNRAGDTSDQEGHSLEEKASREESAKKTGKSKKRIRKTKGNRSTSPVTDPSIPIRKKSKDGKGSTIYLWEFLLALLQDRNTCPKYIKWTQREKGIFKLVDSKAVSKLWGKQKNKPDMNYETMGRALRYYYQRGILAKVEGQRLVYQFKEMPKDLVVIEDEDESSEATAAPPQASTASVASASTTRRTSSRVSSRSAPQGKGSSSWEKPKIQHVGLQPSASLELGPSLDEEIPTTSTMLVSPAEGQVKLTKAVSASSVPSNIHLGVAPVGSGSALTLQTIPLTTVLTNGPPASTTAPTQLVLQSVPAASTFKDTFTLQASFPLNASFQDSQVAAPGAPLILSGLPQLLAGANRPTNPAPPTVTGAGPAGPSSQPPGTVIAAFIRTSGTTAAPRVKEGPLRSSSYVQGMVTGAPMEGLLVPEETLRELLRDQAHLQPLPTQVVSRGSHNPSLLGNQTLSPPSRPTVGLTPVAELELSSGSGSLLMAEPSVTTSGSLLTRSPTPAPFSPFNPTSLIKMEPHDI
A further assay concerns the target T6, ELK4 (Homo sapiens, UniProt P28324-2 1-405).
T6 sequence: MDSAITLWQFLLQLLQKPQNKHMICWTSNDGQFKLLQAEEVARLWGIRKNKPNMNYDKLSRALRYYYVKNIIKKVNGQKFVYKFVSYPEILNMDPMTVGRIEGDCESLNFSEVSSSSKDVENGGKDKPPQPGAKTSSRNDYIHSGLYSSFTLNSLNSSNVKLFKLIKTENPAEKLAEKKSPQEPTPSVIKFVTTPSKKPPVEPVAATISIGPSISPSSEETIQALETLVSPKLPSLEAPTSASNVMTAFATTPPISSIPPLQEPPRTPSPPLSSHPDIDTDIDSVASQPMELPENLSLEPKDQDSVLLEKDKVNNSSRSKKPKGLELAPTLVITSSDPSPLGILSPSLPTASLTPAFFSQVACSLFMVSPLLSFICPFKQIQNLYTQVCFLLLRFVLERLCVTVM
The settings on record: protein: recombinant; tags: N-terminal GST; dsDNA, one strand shown. The gist of the method: as §1

A further assay deals with T7, ETV2 (Homo sapiens, UniProt O00321 1-342).
T7 sequence: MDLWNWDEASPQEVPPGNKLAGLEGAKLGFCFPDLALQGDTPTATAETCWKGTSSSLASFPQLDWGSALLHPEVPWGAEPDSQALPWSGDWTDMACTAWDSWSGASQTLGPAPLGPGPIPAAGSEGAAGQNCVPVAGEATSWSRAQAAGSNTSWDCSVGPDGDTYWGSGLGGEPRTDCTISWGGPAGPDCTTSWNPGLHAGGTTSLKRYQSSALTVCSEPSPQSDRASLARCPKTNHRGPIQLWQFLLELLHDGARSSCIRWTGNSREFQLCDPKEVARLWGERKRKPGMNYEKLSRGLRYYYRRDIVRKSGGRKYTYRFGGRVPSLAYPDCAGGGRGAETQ
The following applies: protein: recombinant; tags: N-terminal GST; dsDNA, one strand shown. The gist of the method:
as §1

The target in another assay is ETV1 (Homo sapiens, UniProt P50549 1-477). The following applies: protein: recombinant; tags: N-terminal GST; dsDNA, one strand shown. The gist of the method: as §1
ETV1, sequence (P50549 whole entry): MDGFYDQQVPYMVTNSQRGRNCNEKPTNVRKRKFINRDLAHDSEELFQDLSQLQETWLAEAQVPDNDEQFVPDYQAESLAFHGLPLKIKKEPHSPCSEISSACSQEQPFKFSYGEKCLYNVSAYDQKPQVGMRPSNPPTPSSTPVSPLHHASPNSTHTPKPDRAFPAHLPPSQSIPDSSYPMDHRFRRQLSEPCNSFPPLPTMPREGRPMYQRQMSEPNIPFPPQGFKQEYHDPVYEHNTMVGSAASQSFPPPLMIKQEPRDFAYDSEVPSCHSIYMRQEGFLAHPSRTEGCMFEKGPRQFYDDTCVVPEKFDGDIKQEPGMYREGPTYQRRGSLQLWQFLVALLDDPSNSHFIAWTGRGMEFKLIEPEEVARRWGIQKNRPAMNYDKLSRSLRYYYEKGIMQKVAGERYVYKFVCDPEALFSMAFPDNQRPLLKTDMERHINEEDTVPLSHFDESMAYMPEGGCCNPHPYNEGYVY
In another assay the target is T8, ERF (Homo sapiens, UniProt P50548 1-548).
T8 sequence: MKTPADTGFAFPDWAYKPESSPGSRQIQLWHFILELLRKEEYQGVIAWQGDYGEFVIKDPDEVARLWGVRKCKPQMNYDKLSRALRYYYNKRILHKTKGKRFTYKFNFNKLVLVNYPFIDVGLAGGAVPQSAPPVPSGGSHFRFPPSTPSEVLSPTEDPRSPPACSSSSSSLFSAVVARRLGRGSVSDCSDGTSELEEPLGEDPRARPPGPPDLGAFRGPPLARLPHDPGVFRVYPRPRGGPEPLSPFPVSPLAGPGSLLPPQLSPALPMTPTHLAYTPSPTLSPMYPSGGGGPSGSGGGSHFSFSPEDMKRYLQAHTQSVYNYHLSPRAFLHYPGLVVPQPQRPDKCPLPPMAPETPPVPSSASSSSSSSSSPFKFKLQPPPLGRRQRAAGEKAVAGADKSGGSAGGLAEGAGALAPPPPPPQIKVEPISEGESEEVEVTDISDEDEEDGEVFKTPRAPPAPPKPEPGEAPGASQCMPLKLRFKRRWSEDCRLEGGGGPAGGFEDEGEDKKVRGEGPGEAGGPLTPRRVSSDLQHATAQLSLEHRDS
The settings on record: protein: recombinant; tags: N-terminal GST; dsDNA, one strand shown. The gist of the method:
as §1

The next assay has as its target T9, ETV3L (Homo sapiens, UniProt Q6ZN32 1-361).
T9 sequence: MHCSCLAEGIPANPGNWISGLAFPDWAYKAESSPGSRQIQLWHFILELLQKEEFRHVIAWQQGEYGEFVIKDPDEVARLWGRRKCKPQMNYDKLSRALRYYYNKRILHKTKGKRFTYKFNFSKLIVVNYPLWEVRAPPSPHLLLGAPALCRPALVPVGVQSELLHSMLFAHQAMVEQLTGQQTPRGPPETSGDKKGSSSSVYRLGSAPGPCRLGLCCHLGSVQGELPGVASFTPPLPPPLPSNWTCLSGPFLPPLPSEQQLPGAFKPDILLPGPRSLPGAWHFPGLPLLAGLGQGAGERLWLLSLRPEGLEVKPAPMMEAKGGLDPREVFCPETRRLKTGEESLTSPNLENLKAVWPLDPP
The settings on record: protein: recombinant; tags: N-terminal GST; dsDNA, one strand shown. The gist of the method:
as §1

In a further assay the target is T10, ETV7 (Homo sapiens, UniProt Q9Y603 1-341).
T10 sequence: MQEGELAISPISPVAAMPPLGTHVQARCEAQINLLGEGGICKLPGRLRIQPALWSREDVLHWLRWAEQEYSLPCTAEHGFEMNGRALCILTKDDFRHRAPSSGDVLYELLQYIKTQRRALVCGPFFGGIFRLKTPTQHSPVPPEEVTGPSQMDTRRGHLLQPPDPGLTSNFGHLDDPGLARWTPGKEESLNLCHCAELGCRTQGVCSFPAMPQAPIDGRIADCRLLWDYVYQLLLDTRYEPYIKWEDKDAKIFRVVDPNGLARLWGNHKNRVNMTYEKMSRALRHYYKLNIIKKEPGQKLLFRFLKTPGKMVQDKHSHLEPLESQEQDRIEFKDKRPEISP
The settings on record: protein: recombinant; tags: N-terminal GST; dsDNA, one strand shown. An outline of the steps:
as §1

Another assay addresses T11, ETV3 (Homo sapiens, UniProt P41162-2 1-143).
T11 sequence: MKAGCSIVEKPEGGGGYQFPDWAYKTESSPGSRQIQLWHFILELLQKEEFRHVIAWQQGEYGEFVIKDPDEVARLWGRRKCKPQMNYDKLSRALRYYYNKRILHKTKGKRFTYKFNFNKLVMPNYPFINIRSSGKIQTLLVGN
The following applies: protein: recombinant; tags: N-terminal GST; dsDNA, one strand shown. The gist of the method:
as §1

In the next assay the target is ETV6 (Homo sapiens, UniProt P41212 1-452). The settings on record: protein: recombinant; tags: N-terminal GST; dsDNA, one strand shown. The gist of the method:
as §1

ELF1, sequence (P32519 whole entry): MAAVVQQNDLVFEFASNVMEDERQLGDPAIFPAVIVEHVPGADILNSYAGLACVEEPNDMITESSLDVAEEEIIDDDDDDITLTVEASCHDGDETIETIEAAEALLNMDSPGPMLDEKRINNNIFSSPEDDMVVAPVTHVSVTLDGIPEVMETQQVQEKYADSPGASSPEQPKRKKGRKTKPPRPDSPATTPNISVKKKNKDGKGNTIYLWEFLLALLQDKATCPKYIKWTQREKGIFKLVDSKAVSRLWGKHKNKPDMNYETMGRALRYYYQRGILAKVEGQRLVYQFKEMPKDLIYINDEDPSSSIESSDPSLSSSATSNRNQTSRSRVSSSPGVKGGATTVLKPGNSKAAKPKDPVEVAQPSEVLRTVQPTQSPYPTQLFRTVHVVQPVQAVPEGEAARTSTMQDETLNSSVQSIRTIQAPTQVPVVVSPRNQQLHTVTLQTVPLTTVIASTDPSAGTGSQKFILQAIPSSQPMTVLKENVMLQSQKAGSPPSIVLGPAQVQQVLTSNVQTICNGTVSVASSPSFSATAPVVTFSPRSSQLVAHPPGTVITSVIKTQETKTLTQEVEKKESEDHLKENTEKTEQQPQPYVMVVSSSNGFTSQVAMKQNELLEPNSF
ETV6, sequence (P41212 whole entry): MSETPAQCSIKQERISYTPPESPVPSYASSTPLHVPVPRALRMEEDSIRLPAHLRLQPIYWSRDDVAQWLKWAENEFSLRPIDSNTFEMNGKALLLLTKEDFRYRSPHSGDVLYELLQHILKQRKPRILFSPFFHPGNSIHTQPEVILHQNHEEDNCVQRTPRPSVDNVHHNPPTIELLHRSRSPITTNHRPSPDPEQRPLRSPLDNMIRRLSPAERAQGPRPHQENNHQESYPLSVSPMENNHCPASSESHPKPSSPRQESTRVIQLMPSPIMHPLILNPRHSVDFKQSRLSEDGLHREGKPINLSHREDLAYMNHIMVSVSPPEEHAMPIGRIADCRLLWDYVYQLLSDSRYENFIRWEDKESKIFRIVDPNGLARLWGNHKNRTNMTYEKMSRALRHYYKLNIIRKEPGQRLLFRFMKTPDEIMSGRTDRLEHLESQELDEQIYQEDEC

For the sequence AGAACA, the binding signal with FLI1 is 1.06 fold enrichment (6-mer frequency, TF over GST control); in the assay with ELK1, 1.06 fold enrichment (6-mer frequency, TF over GST control); with GABPA, 1.11 fold enrichment (6-mer frequency, TF over GST control); with ERG, 1.01 fold enrichment (6-mer frequency, TF over GST control); in the assay with ELF1 it was 1.07 fold enrichment (6-mer frequency, TF over GST control); with EHF, 1.02 fold enrichment (6-mer frequency, TF over GST control). Further, the binding signal was 2.37 fold enrichment (6-mer frequency, TF over GST control) with HSF1; 1.06 fold enrichment (6-mer frequency, TF over GST control) in the assay with ELF4; 1.02 fold enrichment (6-mer frequency, TF over GST control) in the assay with ELK4; 1.03 fold enrichment (6-mer frequency, TF over GST control) with ETV2; 1.02 fold enrichment (6-mer frequency, TF over GST control) in the assay with ETV1; 1.07 fold enrichment (6-mer frequency, TF over GST control) with ERF. The binding signal was 1.01 fold enrichment (6-mer frequency, TF over GST control) with ETV3L; 1.07 fold enrichment (6-mer frequency, TF over GST control) in the assay with ETV7; 1.07 fold enrichment (6-mer frequency, TF over GST control) in the assay with ETV3; 1.08 fold enrichment (6-mer frequency, TF over GST control) in the assay with ETV6.

Values taken from paper PMC7862700, “An all-to-all approach to the identification of sequence-specific readers for epigenetic DNA modifications on cytosine”.
